# Results taken from PubChem BioAssay (EPA / NIEHS).
# Inconclusive results are not listed. The source made the active and inactive calls. Rule for the calls: active = hit-call score of the fitted dose curve at least 0.9, where 1 is the maximum; inconclusive = response in the unintended direction; inactive = score below 0.9.
# Target: human Retinoic Acid Receptor gamma (RARg), RARG (gene 5916) (UniProt P13631)
# Test: ATG_RARg_TRANS: Attagene TRANS-FACTORIAL HepG2 Assay for human Retinoic Acid Receptor gamma (RARg) (AID 2283009)
# Method: ATG_TRANS is a cell-based, multiplexed-readout assay that uses HepG2, a human liver cell line, with measurements taken at 24 hours after chemical dosing in a 24-well plate.ATG_RARg_TRANS is one of 30 assay component(s) measured or calculated from the ATG_TRANS assay. It is designed to make measurements of mRNA induction, a form of inducible reporter, as detected with fluorescence intensity signals by Reverse transcription polymerase chain reaction (RT-PCR) and Capillary electrophoresis technology.Data from the assay component ATG_RARg_TRANS was analyzed into 1 assay endpoint. This assay endpoint, ATG_RARg_TRANS, was analyzed in the positive analysis fitting direction relative to DMSO as the negative control and baseline of activity. Using a type of inducible reporter, measures of mRNA for gain-of-signal activity can be used to understand the reporter gene at the transcription factor-level as they relate to the gene RARG. Furthermore, this assay endpoint can be referred to as a primary readout, because this assay has produced multiple assay endpoints where this one serves a reporter gene function. To generalize the intended target to other relatable targets, this assay endpoint is annotated to the nuclear receptor intended target family, where the subfamily is non-steroidal.
# Human liver HepG2 cells are transiently transfected with multiple reporter transcription units (MRTUs) in 6-well plates using FuGene 6 reagent (Roche; 3 ml FuGene/1 mg DNA). The MRTU constructs are regulated by a cis-regulating element (promoter). […] A major difference between the CIS and TRANS system is that in CIS activities of endogenous TFs are measured, whereas the TRANS assay evaluates changes in activities of exogenous, chimeric NR-Gal4 proteins. […] At the end of 24 hour incubation, total RNA was isolated using TriZol reagent (Invitrogen). The isolated RNA is then reverse-transcribed using oligo(dT) primer and Mo-MLV reverse transcriptase (Invitrogen) with DNAse I (Ambion) treatment for 30 min. The one-tenth of the produced cDNA was amplified by PCR using Taq DNA polymerase (Invitrogen) and two reporter sequence-specific primers. The PCR products were fluorescently labeled by primer extension with 6-arboxyfluorescein (6-FAM) 5'-labeled reporter sequence-specific primer (2 min at 95 C, 20 s at 68 C and 10 min at 72 C) and these products were digested with 5U of HpaI (New England Biolabs) for 2h at 37 C. […] The raw capillary electrophoresis data was processed using Attagraph software (Attagene).
# human Retinoic Acid Receptor gamma (RARg), RARG (gene 5916), sequence (P13631 whole entry, looked up): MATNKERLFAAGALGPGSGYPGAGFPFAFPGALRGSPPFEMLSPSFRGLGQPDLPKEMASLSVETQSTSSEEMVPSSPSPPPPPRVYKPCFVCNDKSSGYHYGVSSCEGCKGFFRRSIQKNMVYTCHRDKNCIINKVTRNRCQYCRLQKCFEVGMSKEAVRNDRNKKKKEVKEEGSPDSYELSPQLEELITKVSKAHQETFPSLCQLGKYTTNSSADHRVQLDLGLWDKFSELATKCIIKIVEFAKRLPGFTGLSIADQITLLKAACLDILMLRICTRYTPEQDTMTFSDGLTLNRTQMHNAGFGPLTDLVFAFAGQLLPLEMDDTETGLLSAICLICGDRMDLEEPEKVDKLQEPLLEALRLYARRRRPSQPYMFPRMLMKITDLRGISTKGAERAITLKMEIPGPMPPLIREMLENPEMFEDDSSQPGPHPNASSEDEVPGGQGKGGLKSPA
row,Compound,outcome
1,Oc1c(Cl)cc(Cl)c(Cl)c1Cl,inactive
2,CCCCCCCC(=O)OCC,inactive
3,CC(=O)OC1CCCCC1C(C)(C)C (stereo not given),inactive
4,CC(=O)C(C)C,inactive
5,CC(=O)CCC1=C(C)CCCC1(C)C,inactive
6,CCCCC1C(=O)N(c2ccccc2)N(c2ccccc2)C1=O,inactive
7,Clc1cccnc1,inactive
8,C1CNCCN1,inactive
9,CC1C(C)(C)C2=C(C(=O)CCC2)C1(C)C (stereo not given),inactive
10,CCOC(=O)c1ccc(C)cc1,inactive
11,C=C(C)C1CC=C(C)CC1 (stereo not given),inactive
12,CCc1cccc(C)c1N,inactive
13,CCc1cccc(CC)c1,inactive
14,COc1ccc(C(=O)/C(Br)=C\C(=O)O)cc1,inactive
15,CC(=O)c1ccc(S(=O)(=O)NC(=O)NC2CCCCC2)cc1,inactive
16,CC1CC(=O)CC(C)(C)C1 (stereo not given),inactive
17,CC1(C)[C@@H]2CC[C@@]1(C)C(=O)C2,inactive
18,CC(C)c1ccc2ncccc2c1,inactive
19,Fc1ccc(Br)cc1,inactive
20,CC(C)=CCl,inactive

row,Compound,outcome
1,CC(C)(C)C1CCC(=O)CC1,inactive
2,COc1nccnc1CC(C)C,inactive
3,CC1(C)C(=O)N(CO)C(=O)N1CO,inactive
4,CCC(=O)C1CC(C(C)C)CC=C1C (stereo not given),inactive
5,COC(OC)(C(=O)c1ccccc1)c1ccccc1,inactive
6,CCOc1ccc(NC(N)=O)cc1,inactive
7,C=C(C)C(=O)OCCOC(=O)C(=C)C,inactive
8,O=C(O)c1cc(O)c2ccccc2c1O,inactive
9,CCCCCCOC(=O)CCCCC(=O)OCCCCCC,inactive
10,CCOC(=O)/C=C\C(=O)OCC,inactive
11,CN(C)c1ccc2nc3ccc(=[N+](C)C)cc-3sc2c1,inactive
12,Nc1ccc(C(=O)O)cc1,inactive
13,CCc1cccc(C)c1N(C(=O)CS(=O)(=O)O)C(C)COC (stereo not given),inactive
14,CCCCCCCCC(CO)CCCCCC (stereo not given),inactive
15,OCCCc1ccccc1,inactive
16,CCCC(C)C(=O)OCC (stereo not given),inactive
17,COc1ccc(-c2coc3cc(O)cc(O)c3c2=O)cc1,inactive
18,CC1=NN(c2ccc(S(=O)(=O)O)cc2)C(=O)C1N=Nc1ccccc1 (stereo not given),inactive
19,CC(=O)OC1CCCCC1,inactive
20,Cc1cc(C)c(C=O)c(C)c1,inactive
